# This excerpt belongs to a sample that is enriched for hits.
# N370S GC: N370S glucocerebrosidase modulation, Gaucher chaperone candidate. N370S GC spleen homogenate, 4MU-glucoside fluorescence. Potency, µM (series often up to 59.4 µM), most hits filed as inhibitors. actives 0.092% (n = 330,000). AID 2101
# GRP78 ERSR act: induces the endoplasmic reticulum stress response in human glioma cells. U87-MG GRP78 promoter luciferase reporter, 16 h. Potency, µM, most hits filed as activators. actives 0.02% (n = 420,000); note: series mostly up to about 76 µM; nearly all actives have a fitted effect of over 35% in size
#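 ERSR induction read as luciferase luminescence (Bright-Glo, 10 min at room temperature) in stably transfected human U87-MG glioma cells exposed to compounds for 16 h, using GRP78 as sensor.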
# Apoferritin bind: binds horse apoferritin like a general anesthetic. P02791. apoferritin/1-aminoanthracene competitive binding, fluorescence. Potency, µM (highest dose often 77.5 µM), actives largely listed as inhibitors. actives 0.074% (n = 350,000); note: nearly all actives have a fitted effect of over 20% in size
#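 Steps: apoferritin (10 uM) was premixed with half-saturated 1-AMA in PBS, compounds were pin-transferred, plates stood 10 min at room temperature, fluorescence was read at 380/535 nm, and curves were fitted with a Hill equation.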
# ClpP mod: qHTS Assay for Activators of ClpP. actives 1.9% (n = 340,000). ATP-dependent Clp protease proteolytic subunit (Bacillus subtilis (strain 168)), P80244. AID 651965, 2013. purified B. subtilis ClpP, FRET peptide cleavage, 20 min. Potency, µM (series often up to 57.5 µM); active = well fitted falling curve with a large enough effect; inconclusive = small, poorly fitted or top-dose-only effect; inactive = no such curve, though single readings can be large or run the other way; note: the source files actives as falling curves though it sought activators and does not explain the sign; nearly all actives have a fitted effect of over 65% in size
#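 ClpP 10 microg/mL final, pH 8 Tris/KCl buffer with BSA, glycerol, Tween-20; compound pinned in; FRET-FV substrate; RT 20 min; Ex320/Em430; ΔFRET vs ADEP 5.8 microM, DMSO, no enzyme.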
# Integrin act MD: integrin-mediated muscular dystrophy alleviation activation; alpha7betagal myoblasts, beta-gal FDG fluorescence, 48 h; actives 0.064% (n = 350,000); Potency, µM (doses to about 38.3 µM), hits mostly activators; AID 624291; note: nearly all actives have a fitted effect of over 60% in size
#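 alpha7betagal+/- myoblasts (passage 13, 250/well) treated 48 h at 37C with compounds at 1:260 dilution of DMSO stock. Lysed, then beta-galactosidase activity read as FDG fluorescence (ex 480/em 540) after 30 min, with pre-read for autofluorescence.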
# CBFb-RUNX1 inh: inhibitors of human CBF-beta and RUNX1 interaction; Q01196+Q13951; AlphaScreen CBFb-His/RUNX1-biotin binding, biochemical; Potency, µM (top dose mostly 59.8 µM), actives largely listed as inhibitors; 230,000 tested, under 10 active; AID 1477
# Target sequence (Q01196 whole entry, looked up): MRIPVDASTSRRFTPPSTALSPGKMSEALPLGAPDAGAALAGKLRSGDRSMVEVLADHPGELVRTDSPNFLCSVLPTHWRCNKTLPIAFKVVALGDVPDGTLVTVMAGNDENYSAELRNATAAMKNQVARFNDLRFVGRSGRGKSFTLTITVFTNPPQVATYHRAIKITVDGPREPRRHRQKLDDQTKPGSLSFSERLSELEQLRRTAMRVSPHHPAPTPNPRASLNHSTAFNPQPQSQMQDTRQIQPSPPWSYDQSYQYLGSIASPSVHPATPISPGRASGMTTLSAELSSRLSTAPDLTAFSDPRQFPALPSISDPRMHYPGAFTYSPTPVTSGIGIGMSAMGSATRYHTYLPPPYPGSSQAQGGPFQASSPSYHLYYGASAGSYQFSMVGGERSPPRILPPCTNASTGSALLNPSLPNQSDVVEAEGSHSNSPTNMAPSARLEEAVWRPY
# Target sequence (Q13951 whole entry, looked up): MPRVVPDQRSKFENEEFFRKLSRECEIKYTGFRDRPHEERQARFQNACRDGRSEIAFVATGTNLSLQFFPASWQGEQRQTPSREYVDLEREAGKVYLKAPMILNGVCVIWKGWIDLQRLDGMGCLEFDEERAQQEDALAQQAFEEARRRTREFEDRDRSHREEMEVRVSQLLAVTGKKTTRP
#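 CBF-beta (His) and RUNX1 (biotin), 30 nM each; 20 min preassociation; + compound, 15 min; + beads 50 ng each (Ni, streptavidin), 90 min; RT; AlphaScreen read.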
# Numbers stand for hits; . = inactive; ? = inconclusive; / = no result shown; ! = not active in a repeat; [ ] = dose if it differs, or a comment. Unless noted, calls come from the whole dose curve; as a rule, active = well fitted curve in the direction sought with a large enough effect; inconclusive = small, poorly fitted or top-dose-only effect, or another doubt; inactive = no such curve, though single readings can be large; an effect the other way counts as inactive or inconclusive.
SMILES,N370S GC,GRP78 ERSR act,Apoferritin bind,ClpP mod,Integrin act MD,CBFb-RUNX1 inh
Cc1cccc2nc(CNC(=O)CN3Cc4cc(Cl)ccc4OC(C)C3)cn12 (stereo not drawn),/,.,/,/,/,/
O=C(CSc1nc2nc(-c3cccs3)cc(C(F)(F)F)c2c(=O)[nH]1)NCc1ccco1,.,.,.,8.9µM,.,.
COc1ccc(-c2nc(C#N)c(NCCc3ccccc3)o2)cc1,.,.,.,32µM,.,.
Cc1nc(NCc2ccc3nsnc3c2)sc1-c1ccn(C)n1,/,.,/,/,/,/
CCC(C)Sc1nc2ccccc2c(=O)[nH]1 (stereo not drawn),.,.,?,25.1µM,.,.
CC(C)Nc1nc(C#N)nc(Nc2ccccc2)n1,/,/,.,/,/,/
CCOC(=O)c1nc2nc(-c3cccs3)cc(C(F)(F)F)n2n1,.,.,.,?,.,.
CCOC(=O)c1nn(-c2ccccc2)c(C(=O)OCC)c1N,.,.,.,2µM,.,.
CC(C)Cc1nc2oc3c(NCc4cccnc4)ncnc3c2c2c1CCC2,.,.,.,18µM,.,.
COc1ccc(Cl)cc1N(C)c1nc(N2CCN(S(=O)(=O)c3ccc(C)cc3)CC2)c2ccccc2n1,/,/,/,.,/,/
COc1ccc(CCNC(=O)c2[nH]c(C)c(C(C)=O)c2C)cc1,.,.,.,35.5µM,.,.
CCCCCC(=O)Nc1cccc(S(=O)(=O)NC2=NCCC2)c1,/,.,/,35µM,.,/
Cc1cc(N2CCCCC2)nc2ccc(NC(=O)CCC(=O)NCCC(C)C)cc12,.,.,.,16µM,.,.
O=C(Nc1cccc(-c2nnc(-c3ccco3)o2)c1)c1ccccc1,.,.,.,/,.,.
O=C(CCn1cncn1)NCC1Cc2cc(-c3ccsc3)cc(Cl)c2O1 (stereo not drawn),/,.,/,/,/,/
CCc1cc2c(NC(Cc3ccccc3)C(=O)O)nc(C)nc2s1 (stereo not drawn),.,.,.,.,.,/
Cc1cc(=O)oc2cc(OCC(=O)NCc3ccncc3)ccc12,.,.,.,22µM,.,.
O=C(NCCc1ccccc1)c1ccc2nc3cc(Cl)ccc3c(=O)n2c1,.,.,.,.,?,/
Cc1cc2c(c(=O)n1CCc1ccccc1)C(C(C)C)C(C#N)=C(N)O2 (stereo not drawn),.,.,.,.,.,.
Cc1cccc(C(=O)N[C@H]2CC[C@@H](n3cc(C(=O)N4CCCC4)nn3)CC2)c1,/,.,/,/,/,/
O=C(/C=C/c1ccc2c(c1)OCO2)NCCSCc1ccc(Cl)cc1Cl,.,.,.,.,.,.
CCOC(=O)N1CCN(C(=O)c2ccc(-c3ccccc3OC)nc2N2CCC(N3CCCC(CO)C3)CC2)CC1 (stereo not drawn),/,.,/,/,/,/
Cc1cccc(-c2cc(NC(=O)c3ccccc3C)n(-c3ccccc3)n2)c1,/,.,.,.,/,/
OC(CNCc1ccco1)COc1ccccc1 (stereo not drawn),.[2.35 µM],.,.,14.1µM,.,.
O=C(NCCNC(=O)Nc1ccc(Cl)cc1)Nc1ccc(Cl)cc1,/,.,/,.,.,/
SMILES,N370S GC,GRP78 ERSR act,Apoferritin bind,ClpP mod,Integrin act MD,CBFb-RUNX1 inh
COc1ccc(CCNc2cc(C)nc3c(-c4ccccc4)cnn23)cc1OC,.,.,.,28.2µM,.,.
COc1ccc(-c2c3c(nc4sc5c(=O)[nH]c(C)nc5c24)CCC3)cc1,.,.,.,28.2µM,.,.
CCCCc1ccc(NC(=O)Nc2cccnc2)cc1,11.2µM,.,?,.,.,/
Nc1c(Br)cc(/C=C/c2ccnc3ccccc23)cc1Br,/,.,/,.,/,/
O=C(c1ccc(Cl)cc1)N1CCC(C(=O)N2CCCc3ccccc32)CC1,.,.,.,32µM,.,/
OC[C@@H]1O[C@H](O)[C@H](O)[C@@H](O)[C@@H]1O,.,.,.,/,/,.
O=C1O[C@H]2[C@@H](OC(O)[C@@H]2O)[C@H]1O (stereo partly drawn),/,.,/,/,/,/
Cn1cc(CN2CCC(C3(c4ccccn4)NC(=O)N(CC4CCCO4)C3=O)CC2)c2ccccc21 (stereo not drawn),/,.,/,/,/,/
Cc1ncc2c(c1CNC(=O)c1cncs1)CCN(C(=O)c1ccc(C(C)(C)C)cc1)C2,/,.,/,/,/,/
CC1=CC(c2ccccc2)n2nc(N3C(=O)C4CC=CCC4C3=O)nc2N1 (stereo not drawn),.,.,.,2.2µM,.,.
Cc1cccc(OCC(=O)Nc2ccc3c(C)cc(=O)oc3c2)c1,.,.,.,13µM,.,.
COc1ccc2nc(C)cc(Nc3ccc(C(=O)O)cc3)c2c1,.,.,.,.,.,/
COCCCNc1oc(-c2ccc(COc3ccc(Cl)cc3)o2)nc1C#N,/,.,.,32µM,/,/
COCCNC(=O)c1cn(C2CCN(C3CCCC3)CC2)nn1,/,.,/,/,/,/
CN1CC[n+]2cnc3ccccc3c21,.,.,.,28.2µM,.,.
COc1ccccc1CCNc1ncnc2sc(C(=O)N3CCCN(C=O)CC3)c(C)c12,/,.,/,/,/,/
COc1ccc(C(=O)NCC(=O)OCC(=O)c2ccc3c(c2)OCCO3)cc1,.,.,13µM,.,.,.
O=S(=O)(c1ccc(Cl)cc1)N1CCN(c2nc(-c3cccs3)nc3ccccc23)CC1,0.45µM,.,.,20µM!,.,.
CCC(=O)Nc1nonc1-c1nc2ccccc2n1N(C(=O)CC)C(=O)CC,.,.,.,28µM,.,.
O=C(c1cnccn1)N1CCC2(CCCN(C(c3ccccc3)c3ccccc3)C2)CC1,.,44.7µM,/,/,/,/
COc1ccccc1OCC(=O)N1CCC2(CC1)CC(=O)c1ccccc1O2,.,.,/,22µM,.,/
Cc1cc(OCC(=O)N2CCN(c3ccccn3)CC2)c(C)cc1Br,.,.,.,35.5µM,.,/
CN1CCN(C2Cc3ccccc3Sc3ccc(Cl)cc32)CC1 (stereo not drawn),?,.,/,.,/,.
O=C[C@@H]1CCCN1C(=O)[C@@H]1CCCN1C(=O)OCc1ccccc1,.,.,.,/,/,.
CC(C)CSc1nnc(CNC(=O)c2ccccn2)n1C,/,.,/,/,/,/
C=CCOC(=O)Nc1c(C(=O)OC)[nH]c2ccc(Cl)cc12,.,.,.,32µM,.,.
Cc1cccc(NC(=O)c2ccc(NCC3CCCO3)c([N+](=O)[O-])c2)n1 (stereo not drawn),.,.,28µM,.,.,.
c1coc(Cn2c(-c3ccco3)nc3ccccc32)c1,.,.,.,28µM,.,.
CCC(=O)Nc1nonc1-c1nc2ccccc2n1CCC(C)C,?,.,?,28µM,.,.
